Results on eight compounds are retold here after PubChem BioAssay.

Activity calls are given as the source filed them.

The target of assay [1] is Albumin (Bos taurus) (UniProt P02769). Nature of the assay: bovine serum albumin binders on microarray, profiling panel, artefact control for SMM control protein annotation, biochemical, small-molecule microarray, Alexa647 label, 635/667 nm fluorescence (AID 1118).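 Also: score merges 667 nm emission intensity and signal-to-noise per printed compound spot.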 To be noted: BSA-A647 binding, fluorescence 635 nm, higher = more signal.
A short description of assay [2]: small-molecule microarray binders of probe aXIP, primary screen, biochemical, NeuroSMM set, 635/667 nm fluorescence (AID 1119).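 Also: probe is the protein aXip251-270 applied at 1 µg/mL to compound-printed slides; binding of probe to printed compounds measured as 667 nm fluorescence plus signal to noise.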 To be noted: higher = more signal, called active from +8 up or from −8 down.
Assay [3] is described as follows: small-molecule binders of probe aNOTCH3, primary screen, biochemical, small-molecule microarray, 635/667 nm fluorescence (AID 1120).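 Also: probe is a biotin-tagged antibody raised against NOTCH3 rather than NOTCH3 protein; score merges spot fluorescence near 667 nm with spot signal to noise.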 To be noted: higher = more signal.
Assay [4] in a line: small-molecule binders of probe aNOTCH2, primary screen, biochemical, small-molecule microarray, 635/667 nm fluorescence (AID 1121).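 Also: score merges feature fluorescence read at 667 nm with its signal to noise.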 The conditions noted are these: higher = more signal.
Assay [5] deals with Carbonic anhydrase 2 (Homo sapiens) (UniProt P00918). As to the kind of experiment: CAII small-molecule binders, profiling panel, biochemical, small-molecule microarray, Alexa647-labelled CAII (AID 1122). The conditions noted are these: CAII-A647 binding fluorescence, higher = more signal.
The nature of assay [6]: COS7 lysate on small-molecule microarray, probe aHis, 635 nm (AID 1123).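 Also: z-score combines 667nm fluorescence intensity with signal-to-noise per printed compound spot.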 To be noted: COS7 cell lysate, fluorescence, higher = more signal.
Assay [7] can be described thus: compound binding in COS7 lysate, probe aLAP1, primary screen, cell lysate, small-molecule microarray (AID 1124).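 Also: lysate comes from COS7 cells expressing LAP1 and is applied at 0.3 µg/mL; score merges spot fluorescence near 667 nm with signal-to-noise over triplicate slides.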 To be noted: probe aLAP1, fluorescence, higher = more signal.
The subject of assay [8] is Sam68 (KHDRBS1). Nature of the assay: Sam68 small-molecule binders, primary screen, biochemical, small-molecule microarray, 635 nm fluorescence (AID 1125).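 Also: score merges 667 nm channel intensity with signal to noise over triplicate slides.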 To be noted: small-molecule microarray binding, higher = more signal.
The subject of assay [9] is Chordin-like protein 2 (CHRDL2). Nature of the assay: CHRDL2 small-molecule binders, primary screen, biochemical, small-molecule microarray, 635 nm fluorescence (AID 1126).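 Also: printed compound slides probed with Chrdl2 protein at 4 µg/mL for 1 h at 4 C; score merges 667 nm emission intensity with signal to noise over three replicate slides.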 The conditions noted are these: small-molecule microarray binding, fluorescence 635 nm; higher = more signal.
The target of assay [10] is Concanavalin-A (Canavalia ensiformis) (UniProt P02866). Nature of the assay: ConA small-molecule binders, primary screen, artefact control for SMM control protein annotation, biochemical, small-molecule microarray, Alexa647 label, 635 nm (AID 1127).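 Also: z combines 667 nm emission intensity with signal-to-noise across three replicate slides.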 To be noted: ConA-A647 binding fluorescence, higher = more signal.
The nature of assay [11]: anti-His antibody binders, primary screen, artefact control for SMM control protein annotation, biochemical, small-molecule microarray, 635 nm fluorescence (AID 1128).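 Also: score merges feature fluorescence with signal-to-noise for each printed compound spot.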 The conditions noted are these: anti-His Alexa647 antibody binding, higher = more signal.
In assay [12] the test system is Human papillomavirus type 1a E7 protein (residues 1-88). As to the kind of experiment: HPV1a E7 small-molecule binders, primary screen, biochemical, small-molecule microarray, residues 1-88, 635 nm (AID 1129). To be noted: small-molecule microarray binding, fluorescence 635 nm; higher = more signal.
For assay [13], the target named is Focal adhesion kinase 1 (Homo sapiens) (UniProt Q05397). Nature of the assay: small-molecule microarray binders of FAK, primary screen, biochemical, 635/667 nm fluorescence, BSA, DTT (AID 1130).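 Also: composite of spot emission at 667 nm and signal to noise over triplicate slides.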 To be noted: PTK2 binding, 635 nm fluorescence, higher = more signal.
The subject of assay [14] is Fibrinogen (Alexa647-labelled). As to the kind of experiment: fibrinogen binders on compound microarrays, profiling panel, artefact control for SMM control-protein annotation, biochemical, small-molecule microarray, 635/667 nm fluorescence (AID 1131).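 Also: z-score merges 667 nm fluorescence with per-spot signal-to-noise over triplicate slides.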 The conditions noted are these: fibrinogen-A647 binding fluorescence, higher = more signal.
Assay [15] concerns the target Follistatin (Homo sapiens) (UniProt P19883). Nature of the assay: follistatin binders on small-molecule microarrays, primary screen, biochemical, small-molecule microarray, 635/667 nm fluorescence (AID 1132). To be noted: FST binding, 635 nm fluorescence, higher = more signal.
Assay [16] addresses Fibroblast growth factor 2 (Homo sapiens) (UniProt P09038). Nature of the assay: FGF2 binders on small-molecule microarrays, primary screen, biochemical, small-molecule microarray, 635/667 nm fluorescence (AID 1133). To be noted: small-molecule microarray binding, FGF2, fluorescence 635/667; higher = more signal.
Assay [17] in a line: mitochondrial membrane potential change in A549 cells, profiling panel, cell-based, JC-1 fluorescence, basal, 24 h, 100 nL (AID 1138).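 Also: A549 lung adenocarcinoma cells under basal conditions with no added stimulus; test concentration not given here.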 The conditions noted are these: higher = more signal.
In assay [18] the test system is Lefty1. Nature of the assay: Lefty1 binders on small-molecule microarrays, primary screen, biochemical, small-molecule microarray, 635/667 nm fluorescence (AID 1139). The conditions noted are these: small-molecule microarray binding, fluorescence 635/667; higher = more signal.
Assay [19] deals with wheat germ agglutinin (Triticum aestivum), Alexa647-labelled. Nature of the assay: wheat germ agglutinin binders on compound microarrays, profiling panel, artefact control for SMM control-protein annotation, biochemical, small-molecule microarray, 635/667 nm fluorescence (AID 1140).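 Also: score merges 667 nm feature emission with signal to noise over triplicate slides.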 To be noted: WGA-A647 binding, 635 nm fluorescence, higher = more signal.
Assay [20] addresses Luciferin 4-monooxygenase (Photinus pyralis) (UniProt P08659). As to the kind of experiment: firefly luciferase enzyme inhibitors, primary screen, biochemical, luminescence, purified enzyme, 2006 set (AID 1141).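 Also: cell-free assay with purified firefly luciferase at 100 ng per well in PBS; test concentration not given here.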 The conditions noted are these: SteadyGlo luminescence, 30 min, higher = more signal, called active from +8 up or from −8 down.

Sequence of Albumin (Bos taurus) (P02769 whole entry, looked up): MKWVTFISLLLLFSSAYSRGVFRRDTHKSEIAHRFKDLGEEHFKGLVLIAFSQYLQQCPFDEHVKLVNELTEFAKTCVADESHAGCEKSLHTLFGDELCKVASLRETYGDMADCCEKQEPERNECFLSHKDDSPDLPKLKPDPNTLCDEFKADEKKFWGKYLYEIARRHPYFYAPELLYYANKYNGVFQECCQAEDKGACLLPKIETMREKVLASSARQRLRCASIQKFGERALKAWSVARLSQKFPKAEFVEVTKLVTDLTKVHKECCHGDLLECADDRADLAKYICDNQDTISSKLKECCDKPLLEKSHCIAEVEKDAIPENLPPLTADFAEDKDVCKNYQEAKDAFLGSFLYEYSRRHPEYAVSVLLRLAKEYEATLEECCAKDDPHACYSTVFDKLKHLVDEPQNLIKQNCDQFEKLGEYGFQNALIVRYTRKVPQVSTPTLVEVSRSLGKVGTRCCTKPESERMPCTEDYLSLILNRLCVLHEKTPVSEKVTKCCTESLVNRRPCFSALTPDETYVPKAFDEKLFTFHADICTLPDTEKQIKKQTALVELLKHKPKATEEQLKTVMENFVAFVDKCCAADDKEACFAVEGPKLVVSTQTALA
Sequence of Luciferin 4-monooxygenase (Photinus pyralis) (P08659 whole entry, looked up): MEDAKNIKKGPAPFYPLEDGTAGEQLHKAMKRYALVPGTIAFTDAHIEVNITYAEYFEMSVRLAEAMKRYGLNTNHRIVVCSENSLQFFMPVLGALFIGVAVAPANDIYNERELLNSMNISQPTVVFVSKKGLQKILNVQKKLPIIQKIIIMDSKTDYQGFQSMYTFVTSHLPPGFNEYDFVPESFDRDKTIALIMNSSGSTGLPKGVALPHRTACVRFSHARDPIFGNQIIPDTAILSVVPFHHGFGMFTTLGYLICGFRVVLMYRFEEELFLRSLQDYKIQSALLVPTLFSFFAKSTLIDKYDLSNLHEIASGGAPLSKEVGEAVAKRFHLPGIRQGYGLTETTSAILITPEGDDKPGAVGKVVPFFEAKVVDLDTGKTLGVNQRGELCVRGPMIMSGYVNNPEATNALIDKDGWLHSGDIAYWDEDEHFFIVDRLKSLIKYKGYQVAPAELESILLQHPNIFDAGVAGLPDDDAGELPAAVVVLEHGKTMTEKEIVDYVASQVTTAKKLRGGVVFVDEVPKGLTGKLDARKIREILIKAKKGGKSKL
Sequence of Follistatin (Homo sapiens) (P19883 whole entry, looked up): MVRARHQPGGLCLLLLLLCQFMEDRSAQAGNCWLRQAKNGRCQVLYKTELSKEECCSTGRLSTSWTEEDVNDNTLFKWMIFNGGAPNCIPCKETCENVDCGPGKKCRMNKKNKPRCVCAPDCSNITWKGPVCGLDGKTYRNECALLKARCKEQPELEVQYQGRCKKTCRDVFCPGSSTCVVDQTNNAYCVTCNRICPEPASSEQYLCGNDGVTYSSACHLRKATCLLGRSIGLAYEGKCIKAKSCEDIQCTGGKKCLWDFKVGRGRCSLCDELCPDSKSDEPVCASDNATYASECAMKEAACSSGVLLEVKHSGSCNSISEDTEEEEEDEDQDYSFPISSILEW
Sequence of Fibroblast growth factor 2 (Homo sapiens) (P09038 whole entry, looked up): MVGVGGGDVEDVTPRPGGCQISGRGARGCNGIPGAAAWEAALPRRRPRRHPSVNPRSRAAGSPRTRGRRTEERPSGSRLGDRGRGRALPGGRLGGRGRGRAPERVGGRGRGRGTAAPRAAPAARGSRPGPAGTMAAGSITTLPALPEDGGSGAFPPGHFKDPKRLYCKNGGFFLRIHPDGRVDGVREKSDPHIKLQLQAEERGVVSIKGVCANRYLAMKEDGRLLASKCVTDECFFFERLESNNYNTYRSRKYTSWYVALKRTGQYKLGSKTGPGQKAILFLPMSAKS
Sequence of Concanavalin-A (Canavalia ensiformis) (P02866 whole entry, looked up): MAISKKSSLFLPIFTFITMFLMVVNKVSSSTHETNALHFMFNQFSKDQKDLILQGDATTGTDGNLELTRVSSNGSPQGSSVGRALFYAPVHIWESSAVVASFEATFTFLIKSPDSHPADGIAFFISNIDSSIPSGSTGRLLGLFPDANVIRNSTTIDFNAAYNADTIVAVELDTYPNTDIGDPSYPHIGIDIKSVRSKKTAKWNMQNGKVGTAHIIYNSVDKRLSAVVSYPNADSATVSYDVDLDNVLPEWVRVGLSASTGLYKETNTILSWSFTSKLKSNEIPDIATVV
Sequence of Focal adhesion kinase 1 (Homo sapiens) (Q05397 whole entry, looked up): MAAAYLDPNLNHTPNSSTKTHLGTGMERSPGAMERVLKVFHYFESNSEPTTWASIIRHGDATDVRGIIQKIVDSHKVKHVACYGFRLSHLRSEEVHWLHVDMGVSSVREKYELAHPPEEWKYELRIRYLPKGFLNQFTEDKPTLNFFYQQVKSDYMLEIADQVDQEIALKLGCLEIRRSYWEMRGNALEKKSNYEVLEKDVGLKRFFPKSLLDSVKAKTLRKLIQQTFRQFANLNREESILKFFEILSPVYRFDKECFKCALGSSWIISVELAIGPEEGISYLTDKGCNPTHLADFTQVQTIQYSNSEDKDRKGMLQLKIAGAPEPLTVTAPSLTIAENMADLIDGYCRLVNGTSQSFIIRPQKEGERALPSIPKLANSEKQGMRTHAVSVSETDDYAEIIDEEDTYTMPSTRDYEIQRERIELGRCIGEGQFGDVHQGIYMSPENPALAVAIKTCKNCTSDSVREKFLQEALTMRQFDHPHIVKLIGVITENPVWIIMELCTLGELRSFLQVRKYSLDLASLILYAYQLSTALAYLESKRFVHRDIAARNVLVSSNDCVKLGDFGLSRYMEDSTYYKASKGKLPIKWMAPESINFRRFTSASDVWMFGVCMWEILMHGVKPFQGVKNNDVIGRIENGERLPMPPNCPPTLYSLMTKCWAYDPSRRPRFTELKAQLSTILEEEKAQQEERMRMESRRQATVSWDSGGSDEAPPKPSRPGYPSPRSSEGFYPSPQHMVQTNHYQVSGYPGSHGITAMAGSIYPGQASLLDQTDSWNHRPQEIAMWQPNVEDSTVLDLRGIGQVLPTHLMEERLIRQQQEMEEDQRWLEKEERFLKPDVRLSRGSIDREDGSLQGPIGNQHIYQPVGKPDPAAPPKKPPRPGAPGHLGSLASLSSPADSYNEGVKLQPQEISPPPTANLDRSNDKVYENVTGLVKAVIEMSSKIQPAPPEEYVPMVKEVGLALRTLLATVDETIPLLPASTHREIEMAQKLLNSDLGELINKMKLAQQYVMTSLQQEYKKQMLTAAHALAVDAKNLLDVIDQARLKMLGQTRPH

Consider `CC(C)CON=C1C[C@@H](O)[C@@H](O)[C@@H]2[C@@H]3C(=O)N(Cc4ccccc4)C(=O)[C@@H]3CC[C@H]12`, for which the composite z-score in assay [1] was 0.428; in [3], -0.0679; in assay [4], -0.122; in assay [5], 0.0889; in [6], 0.211; in [7] it was -0.366. Further, the composite z-score was found to be 0.51 in assay [8]; 0.447 in [9]; 0.321 in assay [10]; 0.247 in assay [11]; 0.502 in [12]; 0.052 in [13]. Also, the composite z-score in assay [14] was determined as 0.666; in assay [15], 0.363; in assay [16] it was 0.474; in assay [18], 0.669; in assay [19], 0.134. For the same compound, the composite Z-score in [2] was -0.288 (inactive). The results for the z-score in assay [17] and in assay [20] were -1.03 and 1.14 (inactive), respectively.
`CCOC(=O)[C@H](Cc1ccccc1)NC(=O)CCC1CC(OC(=O)NCc2ccc3c(c2)OCO3)CC2(CCCC(COC(=O)NCCOc3ccccc3)O2)O1` (stereo not given in full): the composite z-score in assay [1] was -0.245; in [3], 0.0636; in [4], -0.034; in assay [5], 0.109; in assay [6], 1.52; in assay [7] it was -0.252. The composite z-score in assay [8] was 1.29; in assay [9], 0.58; in assay [10] it was 1.13; in [11], 0.777; in [12], 1.16; in assay [13], -0.0176. For the same compound, the composite z-score in [14] was 0.96; in [15], 0.875; in [16], 0.776; in assay [18] it was 1.2; in assay [19] it was 0.304. In [2], the composite Z-score was -0.344 (inactive). Moreover, the z-score in assay [17] is 1.37; in assay [20] it was 0.289 (inactive).
Consider `CCCNC(=O)OC[C@H]1O[C@H](CCON=C[C@@H](NS(=O)(=O)c2ccc(C)cc2)[C@H](C)C=CCC(=O)OC)C=C[C@@H]1Oc1ccc(OC)cc1`, for which the composite z-score is -0.413 in assay [1]; 0.0961 in assay [3]; -0.0158 in assay [4]; -0.437 in assay [5]; -0.192 in assay [6]; -0.0407 in assay [7]. Moreover, the composite z-score in assay [8] is 0.0713; in [9], 0.16; in assay [10], -1.46; in assay [11] it was -0.114; in assay [12], 0.136; in [13], 0.459. Besides, the composite z-score in assay [14] was 0.0865; in assay [15], -0.0546; in assay [16], -0.102; in assay [18], 0.0275; in assay [19] it was 0.391. Besides, in [2], the composite Z-score was -0.385 (inactive). In addition, the values for the z-score in [17] and in assay [20] were 0.188 and -0.21 (inactive), respectively.
On to `COC(=O)CC=C[C@@H](C)[C@@H](C=NOC[C@@H](O)COCc1ccco1)OC`, for which the composite z-score in assay [1] was -0.15; in [3] it was -0.262; in [4], -0.14; in assay [5] it was -0.134; in [6], -0.452; in assay [7] it was 0.0649. Also, the composite z-score in assay [8] was -0.684; in [9], 1.36; in [10], -0.619; in [11] it was 1.46; in [12], -0.464; in assay [13], -0.354. Moreover, the composite z-score was -1.2 in assay [14]; 1.15 in assay [15]; 0.509 in assay [16]; 1.02 in assay [18]; -0.83 in assay [19]. In addition, the composite Z-score in [2] is -2 (inactive). The z-score in assay [17] was 0.662; in assay [20] it was -1.3 (inactive).
Take `COC(=O)[C@@H]1CC[C@H](C)[C@@H](c2ccc(Br)cc2)N1C[C@@H](O)CN=[N+]=[N-]`: the composite z-score in assay [1] is -0.236; in [3], 0.0016; in assay [4] it was -0.18; in assay [5] it was -0.0121; in assay [6] it was 0.23; in assay [7], 0.546. Moreover, the composite z-score in assay [8] is 0.56; in assay [9] it was 0.401; in assay [10], -0.0032; in assay [11] it was 0.215; in assay [12] it was -0.0633; in assay [13], -0.0902. Also, the composite z-score in assay [14] was 0.128; in [15], 0.4; in assay [16], 0.4; in [18], 0.45; in assay [19], -0.0107. The composite Z-score in assay [2] was -0.509 (inactive). Besides, the z-score in assay [17] is -0.822; in assay [20], 0.0386 (inactive).
Take `COC(=O)CC=C[C@@H](C)[C@@H](C=NOC(C)CN1CCCCc2nc(C)c(C)cc21)NS(=O)(=O)c1ccc(C)cc1` (stereo not given in full): the composite z-score in [1] was -0.636; in [3], 0.0949; in [4], -0.19; in assay [5], -0.277; in assay [6], -0.065; in assay [7] it was 0.0618. The composite z-score in assay [8] is 0.0692; in [9], 1.17; in assay [10], -0.135; in [11] it was 0.0454; in assay [12] it was 0.156; in assay [13] it was 0.0646. Moreover, the composite z-score in assay [14] is -0.207; in assay [15], 0.927; in assay [16], 0.601; in [18] it was 0.417; in [19] it was 0.0721. In addition, the composite Z-score in [2] is -0.292 (inactive). Moreover, the results for the z-score in assay [17] and in assay [20] were -0.297 and 0.183 (inactive), respectively.
On to `COCCNC(=O)OCC1CCCC2(CC(OC(=O)NCc3cccc4ccccc34)CC(CCC(=O)N[C@@H](C)C(=O)OC)O2)O1` (stereo not given in full), for which the composite z-score in assay [1] was 0.0307; in assay [3], -0.0362; in assay [4], -0.14; in assay [5], 0.262; in assay [6], 1.12; in assay [7], -0.107. Also, the composite z-score in [8] is 1.3; in assay [9], 0.665; in assay [10] it was 1.03; in assay [11] it was 0.522; in assay [12], 1.13; in assay [13] it was -0.208. The composite z-score in assay [14] came out at 0.912; in assay [15], 0.728; in assay [16], 1.04; in assay [18], 0.42; in assay [19], 0.598. The composite Z-score in [2] was 0.59 (inactive). Further, the figures for the z-score in assay [17] and in [20] were 0.609 and 0.396 (inactive), respectively.
On to `C[C@H]1CC[C@@H](C(=O)O)N[C@@H]1c1ccc(C#Cc2ccccc2)cc1`, for which the composite z-score in [1] is 0.213; in assay [3] it was 0.0876; in [4] it was -0.0907; in assay [5] it was 0.863; in assay [6], 0.803; in [7] it was 0.707. The composite z-score in assay [8] turned out to be 1.22; in [9], 1.34; in [10], 1.1; in assay [11], 1.53; in [12] it was 1.06; in assay [13], 0.454. Also, the composite z-score in [14] amounted to 0.918; in [15], 1.07; in [16], 0.551; in [18] it was 0.608; in assay [19] it was 1.11. Further, in [2], the composite Z-score is 0.142 (inactive). Also, the results for the z-score in assay [17] and in assay [20] were -2.02 and -9.82 (active), respectively.
